We go through 7 compounds from PubChem BioAssay (NCATS).

The nature of experiment [1]: Cell Viability - Jurkat (AID 426;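 active = dose-dependent loss of cell ATP signal giving a full or clear fitted curve, ranked by lower potency value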;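 note: potency is the fitted concentration of half-maximal effect; cells exposed to compound for 40 hours at 37 °C before ATP read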). The conditions noted are these: qHTS. A digest of the protocol: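 Cytotoxicity was scored as loss of cellular ATP, measured by luciferase-based luminescence, in Jurkat clone E6-1 cells after 40 h compound treatment; tamoxifen and doxorubicin served as positive controls.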
Experiment [2] can be described thus: Cell Viability - Hek293 (AID 427;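 active = compounds whose dose-response curve shows a full or clear partial loss of cell viability, called from curve shape rather than a numeric limit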;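 note: potency is the fitted concentration of half-maximal effect; cells exposed to compound for 40 hours at 37 °C before reading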). The following applies: qHTS. A digest of the protocol:
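Luminescent ATP read-out (CellTiter-Glo, 20 min RT) after 40 hr compound exposure at 37 °C in complete medium. Signal normalized to DMSO (basal) and 100 uM tamoxifen (100% inhibition); concentration-response fitted with the standard Hill equation to give AC50.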
In general terms: qHTS replaces the single test concentration by a dilution series.

The nature of experiment [3]: Cell Viability - SK-N-SH (AID 435; calls by dose curve;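 note: potency is the fitted concentration of half-maximal effect; compound exposure lasted 40 h at 37 °C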). The conditions noted are these: SK-N-SH neuroblastoma cell viability qHTS. A digest of the protocol: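 SK-N-SH neuroblastoma cells (1500/well) treated 40 h at 37 °C in complete medium; viability read as cellular ATP by CellTiter-Glo luminescence. Normalized to DMSO and 100 uM tamoxifen; AC50 from Hill fits of qHTS concentration-response.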

A short description of experiment [4]: Cellular Toxicity (caspase-3) Jurkat (AID 655).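 Note: cells exposed to compound for 16 h at 37 °C before reading.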 The conditions noted are these: Jurkat caspase-3 activation, luminescence; caspase-3 activation: at 92.2 µM (top of the series), DMSO = 0%, tamoxifen = 100%. A digest of the protocol: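 Jurkat cells (5000/well) in complete medium exposed 16 h at 37 C; caspase-3/7 activity read by Caspase-Glo luminescence after 20 min at room temperature. Normalized to DMSO and 100 uM tamoxifen; AC50 from Hill fits.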

The nature of experiment [5]: Cell Viability - LYMP2-004 (AID 966).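 Note: plate controls were DMSO only for no effect and tetraoctylammonium bromide control for full effect; nearly all actives have a fitted effect of over 65% in size.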 The conditions noted are these: LYMP2-004 lymphoblastoid cell viability, qHTS; series mostly up to 92.2 µM. A digest of the protocol: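 Viable-cell number estimated from ATP luminescence (CellTiter-Glo) in 2500 human lymphoblastoid cells/well after 24 hr at 37 C with compound. AC50 fitted to the standard Hill equation.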
The nature of experiment [6]: Cell Viability - LYMP2-019 (AID 973).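 Note: cells exposed to compound for 24 h at 37 °C; 0% = DMSO alone and full effect = 92 µM tetraoctylammonium bromide; nearly all actives have a fitted effect of over 55% in size.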 The following applies: LYMP2-019 lymphoblastoid cell line viability; series mostly up to 92.2 µM. The essentials: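 AC50 values come from Hill-equation modelling of qHTS concentration-response curves, where viability is measured as luciferase-based ATP luminescence in the lymphoblastoid line after 24 hr compound exposure in complete culture medium.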

Experiment [7] in a line: Cell Viability - LYMP2-021 (AID 974).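 Note: compound exposure lasts 24 hours at 37 °C; % is set by controls: 0 for no effect and ±100 for the full control effect; nearly all actives have a fitted effect of over 55% in size.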 The following applies: LYMP2-021 lymphoblastoid cells viability; series mostly up to 92.2 µM. The essentials:
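In qHTS format, compounds are tested against 2500 lymphoblastoid cells per well for 24 h; viable cell number is inferred from ATP-driven luciferase light, and Hill-equation fitting yields AC50 values.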

Experiment [8] is described as follows: Cell Viability - LYMP2-025 (AID 976).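 Note: cells exposed to compound for 24 h at 37 °C; plate controls were DMSO only for no effect and tetraoctylammonium bromide control for full effect.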 The conditions noted are these: LYMP2-025 lymphoblastoid cell viability; series mostly up to 92.2 µM. The essentials:
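Luminescent ATP readout after 24 hr treatment of a human lymphoblastoid line (LYMP2-025, 2500 cells/well, 37 C). Reagent developed 30 min at room temperature; AC50 fitted with the Hill equation.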

Experiment [9] in a line: Cell Viability - LYMP2-006 (AID 978).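 Note: cells exposed to compound for 24 hours; % is set by controls: 0 for no effect and ±100 for the full control effect; nearly all actives have a fitted effect of over 60% in size.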 The following applies: LYMP2-006 lymphoblastoid cell viability, qHTS; series mostly up to 92.2 µM. A digest of the protocol:
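Human lymphoblastoid cells (LYMP2-006), 2500/well in complete medium, were treated with compound for 24 hr at 37 C. Cellular ATP was read by CellTiter-Glo luminescence after 30 min, and AC50 values came from Hill-equation fits of concentration-response data.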

Experiment [10] in a line: Cell Viability - LYMP2-007 (AID 979).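 Note: cells exposed to compound for 24 h before reading; 0% = DMSO only and the negative end = 92 µM tetraoctylammonium bromide; nearly all actives have a fitted effect of over 60% in size.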 The following applies: LYMP2-007 lymphoblastoid cell viability; series mostly up to 92.2 µM. The essentials:
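Measured via luciferase-based ATP quantitation: lymphoblastoid cells, 24 hr compound exposure at 37 C, AC50 from Hill fits.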

Experiment [11] can be described thus: Cell Viability - LYMP2-008 (AID 980).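 Note: cells exposed to compound for 24 h at 37 °C; % is set by controls: 0 for no effect and ±100 for the full control effect; nearly all actives have a fitted effect of over 60% in size.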 The following applies: LYMP2-008 lymphoblastoid cell viability, qHTS; series mostly up to 92.2 µM. A digest of the protocol:
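Measured: ATP-dependent luminescence, proportional to viable cell number, in human lymphoblastoid cells treated 24 hr with compound in complete culture medium. Values are AC50s from Hill-equation modelling of qHTS titrations.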

Experiment [12] can be described thus: Cell Viability - LYMP2-014 (AID 983).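 Note: cells exposed to compound for 24 h at 37 °C; plate controls were DMSO only for no effect and 92 µM tetraoctylammonium bromide for full effect; nearly all actives have a fitted effect of over 50% in size.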 The conditions noted are these: LYMP2-014 lymphoblastoid cells, viability qHTS; series mostly up to 92.2 µM. The essentials:
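Quantitative HTS in lymphoblastoid cells: 24 hr compound exposure, then CellTiter-Glo ATP luminescence. Positive control was tetraoctylammonium bromide, 6.4pM to 92 uM.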

Experiment [13] in a line: Cell Viability - LYMP2-018 (AID 985).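 Note: plate controls were DMSO only for no effect and tetraoctylammonium bromide at 92 µM for full effect; nearly all actives have a fitted effect of over 50% in size.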 The following applies: LYMP2-018 lymphoblastoid cells, viability (qHTS); series mostly up to 92.2 µM. A digest of the protocol:
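In this qHTS viability assay, cells are treated for 24 hr and cellular ATP is quantified by luciferase-based luminescence, with tetraoctylammonium bromide as positive control.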

Experiment [14] is described as follows: Cell Viability - LYMP2-020 (AID 986).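 Note: cells exposed to compound for 24 h at 37 °C; plate controls were DMSO only for no effect and tetraoctylammonium bromide at 92 µM for full effect; nearly all actives have a fitted effect of over 55% in size.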 The following applies: series mostly up to 92.2 µM. A digest of the protocol:
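Cells at 2500 per well receive a 24 hr compound exposure at 37 C. Viability is measured as ATP-dependent luciferase luminescence, with AC50 modeled from qHTS concentration-response curves.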

Experiment [15] in a line: Cell Viability - LYMP1-002 - Assay at 40 hr (AID 994).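 Note: 0% = DMSO only and full inhibition = 92 µM tetraoctylammonium bromide; nearly all actives have a fitted effect of over 60% in size.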 The following applies: LYMP1-002 lymphoblastoid cell viability; series mostly up to 92.2 µM. A digest of the protocol:
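Concentration-dependent ATP loss after 40 hr treatment at 37 C defined toxicity; AC50 values were obtained by fitting the standard Hill equation.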

Experiment [16] can be described thus: qHTS assay for small molecule antagonists of retinoid X receptor alpha signaling (AID 588546).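 Note: cells stimulated with 9-cis-retinoic acid as agonist; % is set by controls: 0 for no effect and ±100 for the full control effect.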 The conditions noted are these: HEK293T RXRa-UAS-bla, beta-lactamase ratio, antagonist mode; measured here: W530 green channel, cytotoxicity proxy. The essentials: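 Beta-lactamase reporter inhibition, read as CCF4 fluorescence ratio (ex 405, em 460/530 nm) after 2 h at RT. HEK293T UAS-bla cells, 2500/well, were stimulated with 9-cis-RA at 500 or 100 nM final alongside test compound for 18 h at 37 C.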

Experiment [17] concerns the target Voltage-gated inwardly rectifying potassium channel KCNH2 (Homo sapiens) (UniProt Q12809). Description: qHTS Assay for Small Molecule Inhibitors of the Human hERG Channel Activity (AID 588834).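 Note: top concentration of the series differs between compounds; % is set by controls: 0 for no effect and ±100 for the full control effect; lower thallium flux fluorescence means stronger hERG block; nearly all actives have a fitted effect of over 50% in size.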 The conditions noted are these: U2OS BacMam hERG, FluxOR thallium flux fluorescence; series mostly up to 92.2 µM. The essentials: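 Thallium serves as surrogate for K+ influx through BacMam-delivered hERG in U2OS cells. Compounds are added for about 10 minutes after dye loading; stimulation buffer then starts flux, monitored kinetically on FDSS.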

Experiment [18] is described as follows: qHTS assay for small molecule agonists of the antioxidant response element (ARE) signaling pathway measured by Nrf2-dependant transcriptional activity - cell viability counter screen (AID 720653; active = well fitted curve in the direction sought with a large enough effect in the repeat runs; an effect the other way counts as inactive or inconclusive; note: % is set by controls: 0 for no effect and ±100 for the full control effect). The conditions noted are these: ARE-bla HepG2 viability, CellTiter-Glo ATP luminescence, 16 h; stronger effect = lower value. A digest of the protocol:
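Cytotoxicity counter screen: intracellular ATP quantified by CellTiter-Glo luminescence in the same ARE-bla HepG2 plates, after 16 h compound exposure and a 2 h beta-lactamase substrate step.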

The target of experiment [19] is Glucocorticoid receptor (Homo sapiens) (UniProt P04150). The experiment can be described thus: GR-EFC Redistribution (AID 451; calls by dose curve; note: potency is the fitted concentration of half-maximal effect). The following applies: CHO-K1 GR-EFC translocation, beta-gal luminescence, 2 h. The essentials:
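Translocation of GR-ED fusion to nuclear EA restores b-gal, read by luminescence after 1 h room-temperature detection. Engineered CHO-K1 biosensor cells, 1,000/well, exposed 2 h at 37 C to titrations up to 46 uM final.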

Experiment [20] can be described thus: Cell Viability - LYMP2-015 (AID 971).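 Note: 0% = DMSO only and full effect = 92 µM tetraoctylammonium bromide; nearly all actives have a fitted effect of over 55% in size.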 The conditions noted are these: LYMP2-015 lymphoblastoid cell viability; series mostly up to 92.2 µM. The essentials:
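AC50 values reflect Hill-model fits of ATP-based luminescence (CellTiter-Glo) from a human lymphoblastoid line, 2500 cells/well, treated 24 hr at 37 C.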

SMILES strings stand for the structures. Where “and” joins values, the source holds several entries; their conditions need not be identical. Equal values may be shown once. Inconclusive results are not listed. Calls of active or inactive are those of the source. Unless noted, calls come from the whole dose curve; as a rule, active = well fitted curve in the direction sought with a large enough effect; inconclusive = small, poorly fitted or top-dose-only effect, or another doubt; inactive = no such curve, though single readings can be large; an effect the other way counts as inactive or inconclusive.

Voltage-gated inwardly rectifying potassium channel KCNH2 (Homo sapiens), sequence (Q12809 whole entry, looked up): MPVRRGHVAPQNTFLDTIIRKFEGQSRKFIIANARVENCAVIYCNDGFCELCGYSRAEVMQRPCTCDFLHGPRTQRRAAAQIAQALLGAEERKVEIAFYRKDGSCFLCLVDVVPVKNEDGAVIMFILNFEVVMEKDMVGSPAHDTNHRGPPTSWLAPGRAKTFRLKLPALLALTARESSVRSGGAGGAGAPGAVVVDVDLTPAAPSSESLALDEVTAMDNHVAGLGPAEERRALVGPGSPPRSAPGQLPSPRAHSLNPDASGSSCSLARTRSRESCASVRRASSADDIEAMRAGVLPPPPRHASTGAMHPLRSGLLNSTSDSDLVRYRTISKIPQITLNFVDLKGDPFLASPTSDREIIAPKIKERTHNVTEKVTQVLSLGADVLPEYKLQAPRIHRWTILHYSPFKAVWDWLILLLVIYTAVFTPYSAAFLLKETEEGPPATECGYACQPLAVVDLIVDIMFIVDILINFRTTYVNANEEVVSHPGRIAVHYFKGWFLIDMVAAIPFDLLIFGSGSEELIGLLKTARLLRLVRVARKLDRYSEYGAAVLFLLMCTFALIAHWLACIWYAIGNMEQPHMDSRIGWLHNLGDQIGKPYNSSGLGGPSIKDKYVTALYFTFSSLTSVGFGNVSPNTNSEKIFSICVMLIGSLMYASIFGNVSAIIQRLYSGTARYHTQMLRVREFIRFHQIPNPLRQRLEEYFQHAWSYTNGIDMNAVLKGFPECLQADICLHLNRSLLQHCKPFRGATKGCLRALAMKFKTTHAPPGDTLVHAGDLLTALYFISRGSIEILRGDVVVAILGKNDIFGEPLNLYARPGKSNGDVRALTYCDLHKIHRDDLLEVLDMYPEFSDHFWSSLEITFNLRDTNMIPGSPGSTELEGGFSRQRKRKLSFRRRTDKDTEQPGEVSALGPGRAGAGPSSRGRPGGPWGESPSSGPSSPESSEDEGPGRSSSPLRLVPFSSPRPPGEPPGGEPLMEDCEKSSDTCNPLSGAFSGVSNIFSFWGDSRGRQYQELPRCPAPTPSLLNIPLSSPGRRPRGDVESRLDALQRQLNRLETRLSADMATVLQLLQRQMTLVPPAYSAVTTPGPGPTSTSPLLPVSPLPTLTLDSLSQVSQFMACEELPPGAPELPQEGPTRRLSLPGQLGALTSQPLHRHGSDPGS
Glucocorticoid receptor (Homo sapiens), sequence (P04150 whole entry, looked up, the tested form may be a part): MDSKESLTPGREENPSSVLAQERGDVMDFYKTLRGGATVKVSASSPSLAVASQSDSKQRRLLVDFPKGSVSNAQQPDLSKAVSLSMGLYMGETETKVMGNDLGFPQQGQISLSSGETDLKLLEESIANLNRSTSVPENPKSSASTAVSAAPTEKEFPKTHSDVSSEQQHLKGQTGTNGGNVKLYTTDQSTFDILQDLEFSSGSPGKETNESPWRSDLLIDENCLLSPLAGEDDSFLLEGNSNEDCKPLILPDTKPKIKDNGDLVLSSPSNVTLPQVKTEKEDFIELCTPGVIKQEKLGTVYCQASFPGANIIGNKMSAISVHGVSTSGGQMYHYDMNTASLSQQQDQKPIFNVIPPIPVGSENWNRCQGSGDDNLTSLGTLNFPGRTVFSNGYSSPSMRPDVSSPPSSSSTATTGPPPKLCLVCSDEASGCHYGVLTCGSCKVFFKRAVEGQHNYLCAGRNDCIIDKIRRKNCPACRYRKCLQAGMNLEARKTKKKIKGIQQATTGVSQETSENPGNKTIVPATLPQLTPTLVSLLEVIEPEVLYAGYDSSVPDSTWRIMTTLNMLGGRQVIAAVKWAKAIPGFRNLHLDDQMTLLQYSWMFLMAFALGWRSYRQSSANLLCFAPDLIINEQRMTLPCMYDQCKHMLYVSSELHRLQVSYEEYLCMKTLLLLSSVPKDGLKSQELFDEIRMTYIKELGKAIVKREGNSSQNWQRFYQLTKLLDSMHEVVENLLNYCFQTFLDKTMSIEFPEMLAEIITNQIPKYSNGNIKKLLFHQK

With `C=CC(=O)OCC(CC)CCCC` (stereo unspecified), the Potency in experiment [1], in experiment [2] and in [3] was > 92 µM (inactive) throughout. Besides, the caspase-3 activation in [4] was -0.0566% (inactive). Besides, the Potency result in experiment [5], in experiment [6], in experiment [7], in [8], in experiment [9] and in [10] was “inactive” in each case. The Potency result in [11], in experiment [12], in [13], in experiment [14], in experiment [15] and in [17] was “inactive” each time. Besides, the max response in experiment [16] was -0.0756% and 2.94%; in [18], -8.13% (inactive) and 5.16% (inactive).
Take `CC[C@]1(OC(=O)CN)C(=O)OCc2c1cc1n(c2=O)Cc2cc3ccccc3nc2-1`: in [19], the Potency is > 9.22 µM (inactive).
For the compound `COc1ccc(C=O)cc1`, the Potency in experiment [1], in experiment [2] and in experiment [3] was > 92 µM (inactive) in each case. Besides, the caspase-3 activation in [4] was -0.692% (inactive). Further, the Potency entry in experiment [5], in [20], in experiment [6], in experiment [7], in experiment [8] and in [9] was “inactive” in each case. The Potency entry in [10], in experiment [11], in [12], in experiment [13], in experiment [14] and in [15] was “inactive” each time. For the same compound, the Potency entry in [17] was “inactive”. The max response in experiment [16] is 3.67%; in experiment [18], 7.96% (inactive).
Take `COc1cc(-c2ccc(N)c(OC)c2)ccc1N`: the Potency in experiment [1], in experiment [2] and in experiment [3] was > 92 µM (inactive) each time. Further, the caspase-3 activation in experiment [4] is -0.124% (inactive). The Potency entry in experiment [5], in experiment [20], in [6], in [7], in experiment [8] and in experiment [9] was “inactive” in each case. The Potency entry in [10], in experiment [11], in experiment [12], in experiment [13], in [14] and in experiment [15] was “inactive” each time. For the same compound, the Potency entry in [17] was “inactive”. Also, the max response in [16] was 0.0176% and -5.1%; in experiment [18], 19% (inactive) and 0.28% (inactive) and -8.23% (inactive).
Consider `Cc1cccc(N)c1C`, for which the Potency in experiment [1], in [2] and in experiment [3] was > 92 µM (inactive) in each case. The caspase-3 activation in experiment [4] was 0.961% (inactive). Moreover, the Potency entry in [5], in experiment [20], in experiment [6], in [7], in experiment [8] and in [9] was “inactive” in each case. For the same compound, the Potency entry in experiment [10], in experiment [11], in experiment [12], in experiment [13], in [14] and in experiment [17] was “inactive” in each case. In addition, the max response in experiment [16] is -9%; in [18], 1.88% (inactive).
As to `O=[N+]([O-])c1ccc2c3c(cccc13)CC2`, the Potency in experiment [1], in experiment [2] and in experiment [3] was > 92 µM (inactive) throughout. For the same compound, the caspase-3 activation in [4] was 0.699% (inactive). The Potency result in experiment [5], in [20], in [6], in experiment [7], in experiment [8] and in experiment [9] was “inactive” each time. Moreover, the Potency result in [10], in [11], in experiment [12], in experiment [13], in [14] and in experiment [15] was “inactive” each time. For the same compound, the Potency entry in experiment [17] was “inactive”. For the same compound, the max response was -3.8% and -0.996% in experiment [16]; 3.04% (inactive) and 5.87% (inactive) in [18].
On to `O=[N+]([O-])c1ccc(O)c([N+](=O)[O-])c1`, for which, in experiment [2], the Potency was > 92 µM (inactive). Moreover, the caspase-3 activation in experiment [4] was -6.84% (inactive). Moreover, the Potency entry in experiment [5], in experiment [20], in experiment [6], in experiment [7], in experiment [8] and in [9] was “inactive” each time. Moreover, the Potency result in experiment [10], in experiment [11], in experiment [12], in experiment [13], in experiment [14] and in experiment [15] was “inactive” in each case. Besides, the Potency result in experiment [17] was “inactive”. The max response in experiment [16] is -0.361%; in [18], -10% (inactive).
